Rce1 inhib – yeast Rce1p protease inhibitors, primary screen, biochemical, fluorescence, cell-free homogeneous; CAAX prenyl protease 2 (Saccharomyces cerevisiae (strain ATCC 204508 / S288c)), Q03530; 290,000 compounds, 0.27% hits; yeast membranes, quenched prenylated peptide cleavage fluorescence; calls only;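 active means fall in fluorescence gain of 50% or more versus controls, with final raw signal at or below 3038400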
Target sequence (Q03530 whole entry, looked up): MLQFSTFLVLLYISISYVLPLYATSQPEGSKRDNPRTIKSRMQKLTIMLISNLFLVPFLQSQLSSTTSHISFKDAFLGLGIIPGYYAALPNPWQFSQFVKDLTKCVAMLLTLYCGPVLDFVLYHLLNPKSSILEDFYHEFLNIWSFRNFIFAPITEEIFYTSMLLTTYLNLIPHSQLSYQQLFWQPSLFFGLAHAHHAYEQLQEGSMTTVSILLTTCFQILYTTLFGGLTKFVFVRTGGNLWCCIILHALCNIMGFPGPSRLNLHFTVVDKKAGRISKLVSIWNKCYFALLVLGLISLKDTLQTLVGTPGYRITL
MEKK2mut PB1 HTS – MEK5 binding signal on mutant MEKK2 PB1, primary screen, biochemical, multiplex bead flow cytometry, Alexa488-MEK5; 290,000 compounds, 0.35% hits; AID 1530, 2009; Alexa488-MEK5 binding to MEKK2 mutant; percent response, % at 10 µM; in the data active means percent response above about 24%, passing the limit was not always enough
UBC13 inh – UBC13 polyubiquitin chain formation inhibitors, primary screen, biochemical, TR-FRET, uHTS | 330,000 compounds, 0.47% hits | inhibition, % at 20 µM | Ubiquitin-conjugating enzyme E2 N (Homo sapiens), P61088; in the data active means inhibition above about 45%, passing the limit was not always enough
Target sequence (P61088 whole entry, looked up): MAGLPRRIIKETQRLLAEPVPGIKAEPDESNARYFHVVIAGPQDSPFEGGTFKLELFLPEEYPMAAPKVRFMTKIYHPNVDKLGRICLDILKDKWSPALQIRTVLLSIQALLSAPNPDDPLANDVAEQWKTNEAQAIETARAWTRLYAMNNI
MEKK2wt PB1 HTS – modulators of MEK5 binding to wildtype MEKK2, primary screen, biochemical, multiplex bead flow cytometry, Alexa488-MEK5 | Mitogen-activated protein kinase kinase kinase 2 (Homo sapiens), Q9Y2U5 | AID 1531, 2009 | Alexa488-MEK5 binding to MEKK2 WT; actives lie on both sides | 290,000 compounds, 1.1% hits | binding response (% of control), % at 10 µM; in the data active means binding response below about 67% or above about 130%
MEKK3 PB1 HTS – modulators of MEKK3-MEK5 PB1 binding, primary screen, biochemical, wildtype MEKK3, multiplex bead flow cytometry, Alexa488-MEK5; Mitogen-activated protein kinase kinase kinase 3 (Homo sapiens), Q99759; bead-based flow cytometry, Alexa488-MEK5 binding to MEKK3; actives lie on both sides; 0 = blocked by unlabeled MEK5, 100 = vehicle; binding response (% of control), % at 10 µM; 290,000 compounds, 1.4% hits;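 active means binding response more than 3 SD above or below the average of its plate-row segment, actives on both sides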;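 further: Alexa488 bead fluorescence after subtracting the streptavidin-only scavenger bead signal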
MEKK2wt confirm – modulators of MEK5 binding to wildtype MEKK2, confirmation, biochemical, single concentration, multiplex bead flow cytometry | shares compounds with MEKK3 PB1 HTS | binding response (% of control), % at 10 µM | Alexa488-MEK5 binding to MEKK2 WT; actives lie on both sides | 5,900 compounds, 2.4% hits; in the data active means binding response below about 16% or above about 210%; inactive means in between
MEKK2mut-MEK5 – mutant MEKK2 PB1-MEK5 binding signal retest – biochemical, single concentration, multiplex bead flow cytometry, confirmation; shares compounds with MEKK3 PB1 HTS; Alexa488-MEK5 binding to MEKK2 mutant; percent response, % at 10 µM; 5,900 compounds, 2% hits; in the data active means percent response mostly above about 71%, no sharp cut-off; inactive means mostly below about 38%;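 further: higher means compound restores mutant binding toward wildtype level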
MEKK3-MEK5 inh – MEKK3 wild-type PB1 binding to MEK5, inhibitors, confirmation, biochemical, bead multiplex flow cytometry, single concentration, wildtype; shares compounds with MEKK3 PB1 HTS; Alexa488-MEK5 binding to MEKK3; hits give low values; binding response (% of control), % at 10 µM; 5,900 compounds, 1.8% hits; AID 1894, 2009;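 active means binding response below 72% of control, or above a set upper limit, though filed actives all read lower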
Of the large screens only hits and unclear results are named; the others gave an inactive call (follow-up assays come after a bar, where shown); [ ] = another dose, or the depositor's remark. A selection: hits, their analogues and other compounds. The true share with any hit is near 2.5%.

N#C/C(=C/c1ccc(-c2ccc(S(N)(=O)=O)cc2)o1)c1nc2ccccc2s1	MEKK2wt PB1 HTS 28.0[inhibitor], MEKK3 PB1 HTS 63.0[inhibitor] (no result: Rce1 inhib) | MEKK2wt confirm inactive | MEKK2mut-MEK5 inactive | MEKK3-MEK5 inh inactive
O=C(NCc1ccc(Cl)cc1)C(=O)NCC1OCCN1S(=O)(=O)c1cccs1 (configuration not stated)	none
C/C(=N\NC(=O)CNC(=O)C(c1ccccc1)c1ccccc1)c1ccccc1	none
CCn1cc(Br)c(C(=O)Nc2cccc(Cl)c2)n1	MEKK2wt PB1 HTS -5.0[inhibitor], MEKK3 PB1 HTS 0.0[inhibitor] | MEKK2wt confirm inactive | MEKK2mut-MEK5 inactive | MEKK3-MEK5 inh inactive
Cc1ccc(C)c(N2CCN(c3cnn(-c4nc5ccccc5s4)c(=O)c3Cl)CC2)c1	MEKK3 PB1 HTS 143 | MEKK2wt confirm inactive | MEKK2mut-MEK5 inactive | MEKK3-MEK5 inh inactive
CC(C)CCN(C(=S)Nc1cccc(F)c1)C(C)c1cccs1 (configuration not stated)	MEKK3 PB1 HTS 46.0[inhibitor] | MEKK2wt confirm inactive | MEKK2mut-MEK5 inactive | MEKK3-MEK5 inh inactive
CC(=O)N1CCN(C(=S)c2cccc([N+](=O)[O-])c2)CC1	MEKK3 PB1 HTS 132.0 | MEKK2wt confirm inactive | MEKK2mut-MEK5 inactive | MEKK3-MEK5 inh inactive
CCCCn1c(N)c(N(CCOC)C(=O)CN2C(=O)C3CCCCC3C2=O)c(=O)[nH]c1=O (configuration not stated)	none (no result: Rce1 inhib, MEKK2mut PB1 HTS, MEKK2wt PB1 HTS, MEKK3 PB1 HTS)
Cc1ccc(S(=O)(=O)NCCCCCC(=O)Nc2cccc(C)c2)cc1	none
S=C(NCC1CCCO1)Nc1ccc(Cl)cc1 (configuration not stated)	MEKK3 PB1 HTS 141 | MEKK2wt confirm inactive | MEKK2mut-MEK5 inactive | MEKK3-MEK5 inh inactive
Cc1cc(NC(=O)c2sc(Nc3cccc(C(F)(F)F)c3)nc2N)no1	MEKK3 PB1 HTS 140.0 | MEKK2wt confirm inactive | MEKK2mut-MEK5 inactive | MEKK3-MEK5 inh inactive
CC(C)(C)c1cc(C(c2cccnc2)N2CCN(CCO)CC2)cc(C(C)(C)C)c1O (configuration not stated)	none
CCOc1ccc(C(CC(=O)O)NC(=O)C(CC)c2ccccc2)cc1 (configuration not stated)	none
N#Cc1ccsc1NC(=O)CCN1CCN(C(c2ccccc2)c2ccccc2)CC1	none
COc1ccccc1NC(=O)c1ccc[n+]([O-])c1	none
O=C(NCc1ccccc1)c1ccc(Cn2cc(C(F)(F)F)ccc2=O)cc1	none
CSCC[C@H](NC(=O)c1ccco1)c1nnc2ccccn12	none
COCCNC(=O)COc1ncnc2scc(-c3ccc(F)cc3)c12	MEKK3 PB1 HTS 143 | MEKK2wt confirm inactive | MEKK2mut-MEK5 inactive | MEKK3-MEK5 inh inactive
Cc1ccc(S(=O)(=O)N2CCN(C(C)CC(=O)O)CC2)cc1 (configuration not stated)	MEKK2wt PB1 HTS 3.0[inhibitor], MEKK3 PB1 HTS 3.0[inhibitor] | MEKK2wt confirm inactive | MEKK2mut-MEK5 inactive | MEKK3-MEK5 inh inactive
CCCOc1ccc(C2C(C(=O)c3ccc(C)o3)=C(O)C(=O)N2CCN2CCOCC2)cc1OC (configuration not stated)	MEKK2wt PB1 HTS 0.0[inhibitor], MEKK3 PB1 HTS 0.0[inhibitor] | MEKK2wt confirm inactive | MEKK2mut-MEK5 inactive | MEKK3-MEK5 inh inactive
CCOP(=O)(OCC)C(Nc1ccccn1)c1ccccc1 (configuration not stated)	MEKK3 PB1 HTS 135 | MEKK2wt confirm inactive | MEKK2mut-MEK5 inactive | MEKK3-MEK5 inh inactive
COc1cc(OC)cc(-c2c(-c3ccc(F)cc3)c3cc(-c4ccc(OC)nc4)ccc3n2C)c1	none (no result: Rce1 inhib, MEKK2mut PB1 HTS, MEKK2wt PB1 HTS, MEKK3 PB1 HTS)
O=C(/C=C/c1ccccc1)NC(NC(=S)Nc1cccc(O)c1)C(Cl)(Cl)Cl (configuration not stated)	MEKK2wt PB1 HTS 139 | MEKK2wt confirm inactive | MEKK2mut-MEK5 inactive | MEKK3-MEK5 inh inactive
CCSc1cc(N2CCCC2)nc(-c2ccccc2Cl)n1	none
COCCCNC(=O)C1CCCN(S(=O)(=O)c2ccc(C)cc2)C1 (configuration not stated)	none
NC(=O)COC(=O)c1ccccc1OCc1ccccc1	none
NC1=NC(=O)C(Cc2ccc(Br)cc2)S1 (configuration not stated)	none
O=C(CCc1nc(-c2ccccc2Cl)no1)NC1CCCCC1	none
COc1ccc(C)cc1S(=O)(=O)N1CCCCCC1	MEKK3 PB1 HTS 129 | MEKK2wt confirm inactive | MEKK2mut-MEK5 inactive | MEKK3-MEK5 inh inactive
CCOC(=O)NC1(C(F)(F)F)NC(=O)N(C2CCCCC2)C1=O (configuration not stated)	MEKK2wt PB1 HTS -4.0[inhibitor] | MEKK2wt confirm inactive | MEKK2mut-MEK5 inactive | MEKK3-MEK5 inh inactive
C(#Cc1ccccc1)C[N+]1(CC#Cc2cccc3ccccc23)CCOCC1	MEKK2wt PB1 HTS 154 (no result: UBC13 inh) | MEKK2wt confirm inactive | MEKK2mut-MEK5 inactive | MEKK3-MEK5 inh inactive
CCc1ccc(OCC2c3cc(OC)c(OC)cc3CCN2C(=S)NC)cc1 (configuration not stated)	MEKK3 PB1 HTS 134.0 | MEKK2wt confirm inactive | MEKK2mut-MEK5 inactive | MEKK3-MEK5 inh inactive
O=C(CSc1nc2ccccc2c(=O)n1-c1ccccc1)N/N=C/C=C/c1ccccc1[N+](=O)[O-]	none
Cc1ccccc1CSc1nnc(C)c(=O)n1N	none
CCOc1ccccc1C1CC(c2cccs2)=NN1S(C)(=O)=O (configuration not stated)	MEKK3 PB1 HTS 2.0[inhibitor] | MEKK2wt confirm inactive | MEKK2mut-MEK5 inactive | MEKK3-MEK5 inh inactive
COc1ccc(NC(=O)Cc2coc3ccc4ccccc4c23)cc1S(=O)(=O)N1CCOCC1	none
COc1cc(/C=N/Nc2ccc(Cl)cc2)ccc1OC(=O)c1cccs1	MEKK3 PB1 HTS 46[inhibitor] (no result: Rce1 inhib, UBC13 inh) | MEKK2wt confirm inactive | MEKK2mut-MEK5 inactive | MEKK3-MEK5 inh inactive
COc1ccc(-n2cc(CNCCc3nc(C)cc(C)n3)c(-c3ccccc3Cl)n2)cc1	none

Source: PubChem (several laboratories)
